Test results as given in PubChem BioAssay (NCATS).
Results filed as inconclusive are left out. Active and inactive are the calls of the source. Unless noted, calls follow the shape of the dose curve; as a rule, active = well fitted curve in the direction sought with a large enough effect; inconclusive = small, poorly fitted or top-dose-only effect, or another doubt; inactive = no such curve, though single readings can be large; an effect the other way counts as inactive or inconclusive.

Tests used:
[1] = Cytometry Cell-Based qHTS for Inhibitors of the mTORC1 Signaling Pathway in MEF cells (AID 2668); conditions: mTORC1 pathway readout; series mostly up to 38.3 µM;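 also: Tsc2-/- p53-/- mouse embryonic fibroblasts stably re-expressing wild-type Tsc2; percent cells positive for phospho-rpS6 Ser235/236 relative to propidium iodide stain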
Summary of the method: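 Tsc2-/-, p53-/- MEFs re-expressing WT Tsc2; cpd 24 hrs, 37 degree Celsius; PFA fix, Alexa-488 p-rpS6 (Ser235/236) Ab 2 hrs RT, PI counterstain; Acumen 488nm scan; p-S6/PI ratio → % positive cells; PI count = viability.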

[2] = target: Ubiquitin carboxyl-terminal hydrolase 2 (Homo sapiens) (UniProt O75604); assay: qHTS Validation Assay for Inhibitors of Ubiquitin-specific Protease USP2a Using CHOP2 as the Reporter (AID 463106); conditions: USP2a cleavage of CHOP2 reporter, enzymatic; series mostly up to 38.3 µM
Summary of the method: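 USP2 core (10 nM final) was preincubated with compound 30 min at RT in pH 8.0 Tris/CaCl2/beta-ME/CHAPS buffer. Ub-CHOP2 and reporter substrate (25 nM final each) were then added, with fluorescence (Ex 485/Em 531) read after 60 min. Data were normalized to NEM full inhibition and fitted to concentration-response curves.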

[3] = target: DNA polymerase III PolC-type (Bacillus subtilis (strain 168)) (UniProt P13267); assay: qHTS Validation Assay for the Inhibitors of DNA Replication in Gram-Positive Bacteria (AID 485295); conditions: Gram-positive bacterial DNA replication assay; series mostly up to 57.1 µM;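 also: reconstituted holoenzyme with PolC plus beta clamp SSB and primase; PicoGreen fluorescence of double-stranded DNA made on primed circular M13 template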
Summary of the method: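 First, compound is mixed with the reconstituted replication complex and held at room temperature. Next, circular single-stranded M13Gori with nucleotides starts synthesis. Finally, PicoGreen in EDTA halts the reaction and stains double-stranded product for fluorescence reading.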

[4] = target: Tumor susceptibility gene 101 protein (Homo sapiens) (UniProt Q99816); assay: qHTS Validation Assay for Iinhibitors of HIV-1 Budding by Blocking the Interaction of PTAP/TSG101 (AID 485342; calls by dose curve); conditions: TSG101-PTAP binding, fluorescence polarization, 4-point titration; series mostly up to 115 µM
Summary of the method: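 Binding of a FITC-tagged PTAP-motif peptide (50 nM) to the Tsg101 binding domain (10 uM) is monitored by fluorescence polarization. Compounds are pin-delivered before peptide addition, and incubation runs 20 min at room temperature.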

[5] = target: Beta-2 adrenergic receptor (Homo sapiens) (UniProt P07550); assay: qHTS validation assay of beta-arrestin-biased ligands of beta2-adrenergic receptor (AID 485366); conditions: cell-based beta-arrestin recruitment to ADRB2, qHTS; series mostly up to 46.1 µM
Summary of the method: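 Luminescence from a tTA-responsive luciferase, induced when recombinant beta-arrestin is recruited to recombinant beta2-AR, served as the agonism signal. Cells were exposed to compound for 18 hr at 37 degrees C; titrations spanned up to 46 microM.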

[6] = target: Thioredoxin reductase 1, cytoplasmic (Rattus norvegicus) (UniProt O89049); assay: qHTS Assay for Substrates of Mammalian Selenoprotein Thioredoxin Reductase 1 (TrxR1) (AID 488772); conditions: purified TrxR1, NADPH consumption substrate assay; series mostly up to 57.1 µM;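 also: NADPH fluorescence in the first read after selenite addition and not the 8 min delta; a drop in NADPH fluorescence below the no-compound background marks a TrxR1 substrate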
Summary of the method: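 Quantitative HTS in Tris-HCl buffer at pH 7.5 with EDTA and Tween-20, using rat TrxR1, 400 uM NADPH and 400 uM selenite (final). A fall in initial NADPH fluorescence relative to background marked substrate behaviour.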

[7] = target: Thioredoxin reductase 1, cytoplasmic (Rattus norvegicus) (UniProt O89049); assay: qHTS Assay for Inhibitors of Mammalian Selenoprotein Thioredoxin Reductase 1 (TrxR1) (AID 488773); conditions: purified TrxR1 enzyme activity; series mostly up to 57.1 µM;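 also: drop in NADPH fluorescence over an 8 min run after selenite addition; nearly all actives have a fitted effect of over 40% in size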
Summary of the method: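 Steps: enzyme (90 nM) plus NADPH (400 uM final), 5 min at ~22 deg C; compound added, 15 min; selenite (400 uM final) added; fluorescence followed for 8 min. Concentration-response curves derived from the normalized delta values.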

[8] = target: Flap endonuclease 1 (Homo sapiens) (UniProt P39748); assay: qHTS Validation Assay for the Inhibitors of Human Flap endonuclease 1 (FEN1) (AID 488816); conditions: FEN1 nuclease activity, fluorogenic DNA substrate; series mostly up to 57.1 µM
Summary of the method: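 Human FEN1 (10 nM) preincubated 15 min at room temperature with compounds, then flap DNA substrate added at 50 nM final. Fluorescence read at 0 and 15 min; concentration-response fitted with four-parameter Hill equation.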

[9] = target: M-phase phosphoprotein 8 (Homo sapiens) (UniProt Q99549); assay: qHTS Validation Assay for Inhibitors for MPP8 Chromodomain Interactions with Methylated Histone Tails (AID 488949); conditions: AlphaScreen MPP8 binding to H3K9me3 peptide; series mostly up to 57.1 µM;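 also: 50 nM MPP8 with 50 nM peptide preformed then compounds added for 30 min; AlphaScreen signal from MPP8 chromodomain bound to biotinylated H3K9me3 peptide; top concentration of the series differs between compounds; nearly all actives have a fitted effect of over 55% in size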
Summary of the method: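 50 nM MPP8 + 50 nM b-H3K9me3 peptide, PBS pH 7.4/0.01% Tween-20, 30 min RT; + cpd 30 min RT; + AlphaScreen donor/Ni-chelate acceptor beads 10 ug/mL final, 30 min dark; luminescence read.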

[10] = target: Methanococcus maripaludis chaperonin (MmCpn) (UniProt Q6LX38); assay: High-Throughput Screening for Modulators of Cytosolic Chaperonin Activity: MmCpn Primary Screen (AID 488978); conditions: Purified MmCpn ATPase activity, ADP HTRF detection, 10 min; series mostly up to 76.9 µM;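 also: 50 nM MmCpn enzyme hydrolysing 30 µM ATP at 37 °C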
Summary of the method: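 Steps: chaperonin 50 nM final; add compound, 5 min RT; start with ATP, 30 uM final; hold 10 min at 37C; add ADP Transcreener HTRF reagent, 5 min; read ex 320, em 590 and 665 nm.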

[11] = target: D(1A) dopamine receptor (Homo sapiens) (UniProt P21728); assay: HTS Assay for Allosteric Agonists of the Human D1 Dopamine Receptor: Primary Screen for Agonists (AID 488981); conditions: Inducible HEK293 T-REx D1 cells, calcium-flux fluorescence, 180 s kinetic; series mostly up to 41.8 µM
Summary of the method: (§1)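 Tetracycline-induced HEK293 Trex D1 cells with forced coupling to calcium, loaded with no-wash calcium dye; kinetic fluorescence read 180 s after compound addition for agonism, then a further 180 s after an EC20 dopamine challenge for potentiation.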

[12] = target: D(1A) dopamine receptor (Homo sapiens) (UniProt P21728); assay: HTS Assay for Allosteric Agonists of the Human D1 Dopamine Receptor: Primary Screen for Potentiators (AID 488982); conditions: HEK293 T-REx D1 inducible cells, calcium flux, kinetic fluorescence; series mostly up to 8.37 µM
Summary of the method: as §1

[13] = target: D(1A) dopamine receptor (Homo sapiens) (UniProt P21728); assay: HTS Assay for Allosteric Agonists of the Human D1 Dopamine Receptor: Primary Screen for Antagonists (AID 488983); conditions: D1 receptor cell assay, antagonist mode, qHTS titration; series mostly up to 41.8 µM;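 also: calcium flux response to an EC80 dopamine challenge measured with no-wash dye; nearly all actives have a fitted effect of over 65% in size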
Summary of the method: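 Screening of inducible HEK293 T-REx D1 cells: compound first, EC80 dopamine 180 s later, each phase read kinetically for calcium over 180 s.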

[14] = Validation screen for small molecules that induce genotoxicity in human embryonic kidney (HEK293T) cells expressing luciferase-tagged ELG1 (AID 493106); conditions: luminescence; series mostly up to 46.1 µM
Summary of the method: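 Reporter-gene quantitative HTS in HEK293T cells carrying luciferase-tagged ELG1, whose level climbs under genotoxic stress. Compound exposure lasts 16 hr at 37 °C before luciferase detection.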

[15] = qHTS for Inhibitors of Cell Surface uPA Generation: Validation Assay (AID 493164); conditions: mouse cells, plasminogen activation; series mostly up to 38.3 µM;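 also: RAW 264.7 macrophage cells exposed to compound for 18 h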
Summary of the method: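 RAW 264.7, 4000 cells/well, o/n plating; cpd 7-pt 1:5 dilution 2.45 nM–38.3 uM final; 18 h, 37 C/5% CO2; ATP-Lite, 5 s luminescence exposure.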

[16] = target: Peptidyl-prolyl cis-trans isomerase NIMA-interacting 1 (Homo sapiens) (UniProt Q13526); assay: qHTS Validation Assay to Find Inhibitors of Pin1 (AID 504536; active = well fitted inhibition curve with a large enough effect in the polarisation, with a control signal flat, not every such curve was filed as active; the % refers to the polarisation); conditions: Pin1 fluorescence polarization peptide binding assay; series mostly up to 57.5 µM
Summary of the method: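 Fluorescence polarization competition: compounds (titration) displace HiFluor-488-labeled Pin1-1b peptide from Pin1 (0.3 uM final) in pH 7.5 HEPES buffer with DTT, 10 min at room temperature; %Activity normalized to no-enzyme wells, curves fitted.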

[17] = target: Phosphoglycerate kinase, glycosomal (Trypanosoma brucei brucei) (UniProt P07378); assay: qHTS Validation Assay to Find Inhibitors of Phosphoglycerate Kinase (AID 504547); conditions: enzymatic PGK inhibition, coupled luminescence read-out; series mostly up to 57.5 µM
Summary of the method: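 PGK activity was coupled to GAPDH (100nM final), which generates the unstable substrate 1,3-bisphosphoglycerate in-well. Reactions ran 60 minutes at room temperature in 100mM TEA pH 7.6, 5mM MgCl2, 0.01% Tween-20, then Kinase-Glo Plus luminescence was read.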

[18] = target: phosphoglycerate mutase (Leishmania major) (UniProt Q4Q090); assay: qHTS Validation Assay to Find Inhibitors of Phosphoglycerate Mutase (AID 504548); conditions: biochemical enzyme activity; series mostly up to 57.5 µM;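 also: end-point luminescence from Kinase-GloPlus after the PGAM reaction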
Summary of the method: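 Inhibition of L. major PGAM was assessed by Kinase-GloPlus luminescence following a 45-minute room-temperature reaction with enzyme at 1.25nM final.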

[19] = target: Glutaminase kidney isoform, mitochondrial (Homo sapiens) (UniProt O94925); assay: qHTS for Inhibitors of Glutaminase (GLS): LOPAC Validation (AID 624146); conditions: glutaminase enzyme activity inhibition; series mostly up to 46.1 µM;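 also: glutamate product detected by oxidase and peroxidase coupled Amplex red fluorescence gain; nearly all actives have a fitted effect of over 60% in size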
Summary of the method: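 Compounds were pin-transferred onto hKGA, after which L-glutamine (1 mM solution) and a detection mix of glutamate oxidase, HRP and Amplex Red were added. Initial and 30 min RT fluorescence reads were collected.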

[20] = qHTS of Trypanosoma Brucei Inhibitors: LOPAC Validation (AID 624147); conditions: purified enzyme assay, luminescence, 45 min; series mostly up to 57.5 µM
Summary of the method: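 Assay buffer: 50 mM TEA pH 7.2, 100 mM KCl, 10 mM MgCl2, 0.05% BSA, 0.01% Tween-20. Pyruvate kinase from T. brucei plus substrate met compound, then ADP (130 uM final). Luminescence was read post 45 min RT.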

Measured: outcome

D(1A) dopamine receptor (Homo sapiens), sequence (P21728 whole entry, looked up): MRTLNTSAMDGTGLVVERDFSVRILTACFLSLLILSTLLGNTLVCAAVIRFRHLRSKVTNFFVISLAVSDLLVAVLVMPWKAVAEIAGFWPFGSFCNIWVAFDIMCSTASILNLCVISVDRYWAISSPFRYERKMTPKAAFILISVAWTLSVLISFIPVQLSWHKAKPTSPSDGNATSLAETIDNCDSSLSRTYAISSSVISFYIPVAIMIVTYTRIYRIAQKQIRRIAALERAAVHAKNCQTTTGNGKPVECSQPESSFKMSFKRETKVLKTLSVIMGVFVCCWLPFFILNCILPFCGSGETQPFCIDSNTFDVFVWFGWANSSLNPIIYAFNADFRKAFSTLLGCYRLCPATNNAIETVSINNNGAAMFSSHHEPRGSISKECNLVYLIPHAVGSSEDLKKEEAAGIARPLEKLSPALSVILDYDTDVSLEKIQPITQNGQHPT
Thioredoxin reductase 1, cytoplasmic (Rattus norvegicus), sequence (O89049 whole entry, looked up): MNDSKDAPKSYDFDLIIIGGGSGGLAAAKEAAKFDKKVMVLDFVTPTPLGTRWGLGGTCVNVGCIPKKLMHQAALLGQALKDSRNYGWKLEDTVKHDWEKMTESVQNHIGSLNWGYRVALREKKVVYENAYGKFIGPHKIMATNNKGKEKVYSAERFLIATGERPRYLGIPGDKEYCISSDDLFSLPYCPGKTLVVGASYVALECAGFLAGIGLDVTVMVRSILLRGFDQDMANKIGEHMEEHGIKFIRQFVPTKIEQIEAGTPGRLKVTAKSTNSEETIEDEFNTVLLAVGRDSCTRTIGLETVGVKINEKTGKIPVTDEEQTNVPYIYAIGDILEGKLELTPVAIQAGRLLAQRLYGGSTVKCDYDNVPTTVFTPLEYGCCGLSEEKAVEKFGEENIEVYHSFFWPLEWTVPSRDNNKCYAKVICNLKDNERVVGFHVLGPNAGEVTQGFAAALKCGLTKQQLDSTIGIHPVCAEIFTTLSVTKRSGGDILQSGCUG
Phosphoglycerate kinase, glycosomal (Trypanosoma brucei brucei), sequence (P07378 whole entry, looked up): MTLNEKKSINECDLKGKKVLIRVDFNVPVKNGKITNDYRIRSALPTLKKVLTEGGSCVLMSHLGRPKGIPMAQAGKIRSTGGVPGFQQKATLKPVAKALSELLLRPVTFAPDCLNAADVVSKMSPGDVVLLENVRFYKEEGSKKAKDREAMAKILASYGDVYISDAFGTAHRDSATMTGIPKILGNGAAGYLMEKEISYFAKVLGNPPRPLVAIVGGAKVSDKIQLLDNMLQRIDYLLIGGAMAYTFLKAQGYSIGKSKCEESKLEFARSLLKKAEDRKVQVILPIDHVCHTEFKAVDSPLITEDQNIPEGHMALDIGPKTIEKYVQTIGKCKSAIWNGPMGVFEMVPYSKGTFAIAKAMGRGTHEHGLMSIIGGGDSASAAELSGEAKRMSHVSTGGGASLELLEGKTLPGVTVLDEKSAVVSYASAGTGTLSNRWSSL
Peptidyl-prolyl cis-trans isomerase NIMA-interacting 1 (Homo sapiens), sequence (Q13526 whole entry, looked up): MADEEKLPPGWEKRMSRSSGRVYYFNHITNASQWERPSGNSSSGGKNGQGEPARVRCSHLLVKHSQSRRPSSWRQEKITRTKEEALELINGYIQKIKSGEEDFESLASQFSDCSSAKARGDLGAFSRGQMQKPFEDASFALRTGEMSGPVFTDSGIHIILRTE
Ubiquitin carboxyl-terminal hydrolase 2 (Homo sapiens), sequence (O75604 whole entry, looked up): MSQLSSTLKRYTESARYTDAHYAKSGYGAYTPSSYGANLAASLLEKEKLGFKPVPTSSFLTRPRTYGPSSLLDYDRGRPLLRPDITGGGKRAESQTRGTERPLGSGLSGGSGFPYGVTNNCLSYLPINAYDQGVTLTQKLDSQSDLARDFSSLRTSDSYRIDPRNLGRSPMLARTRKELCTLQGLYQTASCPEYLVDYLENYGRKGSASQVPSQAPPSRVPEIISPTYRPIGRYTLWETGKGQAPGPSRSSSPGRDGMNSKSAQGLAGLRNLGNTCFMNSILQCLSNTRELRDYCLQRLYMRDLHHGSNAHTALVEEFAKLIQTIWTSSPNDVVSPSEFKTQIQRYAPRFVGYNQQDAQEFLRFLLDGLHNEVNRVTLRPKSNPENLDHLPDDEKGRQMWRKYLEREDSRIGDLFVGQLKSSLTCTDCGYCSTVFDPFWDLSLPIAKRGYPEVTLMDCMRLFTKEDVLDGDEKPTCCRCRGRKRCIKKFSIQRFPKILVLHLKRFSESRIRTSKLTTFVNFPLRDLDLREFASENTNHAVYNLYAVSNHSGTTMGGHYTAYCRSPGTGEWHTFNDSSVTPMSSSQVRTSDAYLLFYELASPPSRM
phosphoglycerate mutase (Leishmania major), sequence (Q4Q090 1-553): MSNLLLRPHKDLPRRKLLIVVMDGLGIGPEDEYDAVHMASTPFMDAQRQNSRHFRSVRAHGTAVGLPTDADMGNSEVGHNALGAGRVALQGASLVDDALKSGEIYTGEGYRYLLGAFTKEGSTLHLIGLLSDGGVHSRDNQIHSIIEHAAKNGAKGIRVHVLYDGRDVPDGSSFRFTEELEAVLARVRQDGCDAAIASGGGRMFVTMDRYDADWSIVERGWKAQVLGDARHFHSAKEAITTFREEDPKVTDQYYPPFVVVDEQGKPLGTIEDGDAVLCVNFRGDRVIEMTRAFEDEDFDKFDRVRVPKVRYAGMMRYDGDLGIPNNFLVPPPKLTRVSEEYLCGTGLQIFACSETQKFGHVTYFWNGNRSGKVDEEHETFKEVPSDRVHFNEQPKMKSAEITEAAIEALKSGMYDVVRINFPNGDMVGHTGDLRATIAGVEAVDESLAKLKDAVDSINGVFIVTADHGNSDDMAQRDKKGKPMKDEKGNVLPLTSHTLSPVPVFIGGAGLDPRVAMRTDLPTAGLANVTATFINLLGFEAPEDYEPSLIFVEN
Beta-2 adrenergic receptor (Homo sapiens), sequence (P07550 whole entry, looked up): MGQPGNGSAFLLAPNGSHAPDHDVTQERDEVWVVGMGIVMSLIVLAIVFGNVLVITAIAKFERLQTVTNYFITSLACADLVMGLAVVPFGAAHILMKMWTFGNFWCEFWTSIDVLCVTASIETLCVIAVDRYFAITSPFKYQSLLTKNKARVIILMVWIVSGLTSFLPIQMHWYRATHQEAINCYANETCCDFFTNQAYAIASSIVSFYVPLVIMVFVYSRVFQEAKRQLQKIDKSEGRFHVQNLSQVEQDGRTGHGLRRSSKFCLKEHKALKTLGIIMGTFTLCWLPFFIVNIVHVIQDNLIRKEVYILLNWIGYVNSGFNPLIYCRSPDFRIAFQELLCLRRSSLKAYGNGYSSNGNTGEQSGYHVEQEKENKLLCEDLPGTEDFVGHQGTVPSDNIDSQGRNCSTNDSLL
M-phase phosphoprotein 8 (Homo sapiens), sequence (Q99549 whole entry, looked up): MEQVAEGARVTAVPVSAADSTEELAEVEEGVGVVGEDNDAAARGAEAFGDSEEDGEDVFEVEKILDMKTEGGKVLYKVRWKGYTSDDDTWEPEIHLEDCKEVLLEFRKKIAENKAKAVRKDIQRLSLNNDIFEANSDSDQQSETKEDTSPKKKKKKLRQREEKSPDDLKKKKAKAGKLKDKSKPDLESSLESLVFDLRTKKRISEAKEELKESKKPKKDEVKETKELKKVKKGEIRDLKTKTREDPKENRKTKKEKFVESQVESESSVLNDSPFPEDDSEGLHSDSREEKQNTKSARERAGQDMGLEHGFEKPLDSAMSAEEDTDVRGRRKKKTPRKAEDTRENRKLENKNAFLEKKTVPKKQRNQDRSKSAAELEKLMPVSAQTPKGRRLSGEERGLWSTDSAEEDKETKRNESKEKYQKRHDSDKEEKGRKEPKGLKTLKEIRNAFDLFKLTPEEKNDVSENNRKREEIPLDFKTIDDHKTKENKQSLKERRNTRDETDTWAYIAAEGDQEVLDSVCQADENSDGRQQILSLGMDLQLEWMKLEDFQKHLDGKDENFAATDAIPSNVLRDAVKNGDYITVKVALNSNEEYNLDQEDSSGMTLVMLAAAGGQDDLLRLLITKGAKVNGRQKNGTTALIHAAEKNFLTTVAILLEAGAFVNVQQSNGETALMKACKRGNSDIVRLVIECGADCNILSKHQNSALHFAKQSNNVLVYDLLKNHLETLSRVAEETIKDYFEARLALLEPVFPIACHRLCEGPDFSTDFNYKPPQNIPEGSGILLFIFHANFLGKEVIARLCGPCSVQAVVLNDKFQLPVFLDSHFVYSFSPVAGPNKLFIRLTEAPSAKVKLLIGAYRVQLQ
Glutaminase kidney isoform, mitochondrial (Homo sapiens), sequence (O94925 whole entry, looked up, canonical isoform): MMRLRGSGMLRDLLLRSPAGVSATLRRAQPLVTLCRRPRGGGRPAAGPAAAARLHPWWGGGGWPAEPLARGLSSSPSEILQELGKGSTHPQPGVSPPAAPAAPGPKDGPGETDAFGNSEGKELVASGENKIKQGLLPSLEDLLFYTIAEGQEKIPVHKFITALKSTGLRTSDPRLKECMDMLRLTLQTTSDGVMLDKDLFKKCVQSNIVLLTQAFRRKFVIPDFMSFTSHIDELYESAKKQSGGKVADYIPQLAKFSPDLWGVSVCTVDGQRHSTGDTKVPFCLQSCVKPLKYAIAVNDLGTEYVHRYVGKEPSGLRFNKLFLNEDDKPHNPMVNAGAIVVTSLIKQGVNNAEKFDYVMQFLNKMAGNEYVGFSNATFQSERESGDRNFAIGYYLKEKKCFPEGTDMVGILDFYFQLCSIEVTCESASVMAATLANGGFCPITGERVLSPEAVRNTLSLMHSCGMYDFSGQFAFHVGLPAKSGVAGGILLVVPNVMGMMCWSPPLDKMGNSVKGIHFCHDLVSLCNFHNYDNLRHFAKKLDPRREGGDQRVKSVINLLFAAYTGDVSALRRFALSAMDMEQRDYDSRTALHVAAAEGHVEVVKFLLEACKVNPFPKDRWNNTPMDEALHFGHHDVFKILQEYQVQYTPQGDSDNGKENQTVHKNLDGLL

CC[C@@H](CO)Nc1nc(NCc2ccccc2)c2ncn(C(C)C)c2n1
inactive: all assays above
